Source: PubChem BioAssay AID720597 (Broad Institute, 2013)
Potency and affinity values are given separately. Calls of active or inactive are those of the source.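 How the source made its calls: active means fitted half-maximal dose no more than twice the top valid tested dose, for compounds that lower signal; inconclusive means fit invalid, or curve flat with activity between -70 and -30; inactive means potency past limit, curve flat within ±30, or signal increasing.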

Molecular target: NAD-dependent protein deacylase sirtuin-5, mitochondrial (Homo sapiens) (UniProt Q9NXA8)
Assay: blockers of sirtuin-5 peptide desuccinylation – biochemical, fluorescence imaging, cherry-pick, set 6, dose response (AID 720597);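 further: lower AMC signal can also come from blocking the trypsin step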

NAD-dependent protein deacylase sirtuin-5, mitochondrial (Homo sapiens), sequence (Q9NXA8 whole entry, looked up): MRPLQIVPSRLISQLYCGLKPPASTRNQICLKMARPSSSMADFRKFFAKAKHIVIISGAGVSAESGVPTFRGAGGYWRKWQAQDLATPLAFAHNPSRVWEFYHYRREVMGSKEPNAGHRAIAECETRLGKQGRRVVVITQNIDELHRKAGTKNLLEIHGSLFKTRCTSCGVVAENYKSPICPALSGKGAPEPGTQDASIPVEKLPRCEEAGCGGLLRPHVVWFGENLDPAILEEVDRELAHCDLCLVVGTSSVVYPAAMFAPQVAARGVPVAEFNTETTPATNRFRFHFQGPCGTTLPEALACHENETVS

SMILES	outcome
COc1ccccc1NC(=O)N[C@@H]1CC[C@H](CCNS(=O)(=O)c2ccc(Cl)cc2)O[C@@H]1CO	inactive
COc1ccccc1-c1ccc2c(c1)O[C@H](CN(C)S(=O)(=O)c1ccc(F)cc1)[C@@H](C)CN([C@@H](C)CO)S2(=O)=O	inactive
C[C@H](CO)N1C[C@H](C)[C@H](CN(C)Cc2ccc(-c3ccccc3)cc2)Oc2cc(C#CC(C)(C)O)ccc2S1(=O)=O	inactive
C[C@H]1CN([C@@H](C)CO)S(=O)(=O)c2ccc(/C=C/c3ccccc3)cc2O[C@H]1CN(C)C(=O)Nc1cc(F)ccc1F	inactive
COc1ccc([Si](C)(C)[C@H]2[C@H](CCn3cc([C@H](O)c4ccccc4)nn3)O[C@@]3(C(=O)N(Cc4cccc(N5CCOC5=O)c4)c4ccccc43)[C@@H]2C)cc1	inactive
C[C@H]1CN([C@@H](C)CO)C(=O)c2c(c3ccccc3n2C)-c2ccccc2CO[C@@H]1CN(C)Cc1cccc2c1OCCCO2	inactive
C[C@H]1CN([C@@H](C)CO)C(=O)CCCn2nncc2CO[C@@H]1CN(C)C(=O)CCCN(C)C	inactive
O=C(NCC[C@H]1CC[C@@H](NC(=O)Nc2cc(F)ccc2F)[C@H](CO)O1)Nc1ccc(F)cc1	inactive
C[C@H]1CN([C@@H](C)CO)S(=O)(=O)c2ccc(C3=CCCCC3)cc2O[C@@H]1CN(C)S(=O)(=O)c1ccc(F)cc1	inactive
